According to the supplement of paper PMC10849652:
About 7,900 targets were measured; listed, in parts, are those with a hit and a random draw of the rest. About 0.6% of all pairs of compound and target were hits.

What was measured:
Experiment in all cases: log2 fold change, soluble protein after heating vs DMSO (PISA); higher = thermal stabilisation; K562 cells, 10 uM, 30 min; active = over 0.2 and 3.5 SD of the protein, either way, in both replicates (recomputed)
[1] = compound: COC1=CC=C(C=C1)CN2C=CC3=C2C=C(C=C3)C(=O)NO
How it was run: (§1)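 Aliquots of K562 cells (2×10^6 cells/mL) treated with 10 μM compound for 30 min were heated for 3 min over 48°C-58°C. After pooling and extraction in PBS with 0.5% NP-40 at 4°C, soluble protein from a 21,000xg, 90 min spin was quantified by TMTpro 16plex LC-MS/MS with channel sums equalised. Thermal stability is expressed against control samples, from duplicates, as a log2 fold change.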

filanesib = compound: CON(C)C(=O)N1N=C(c2cc(F)ccc2F)S[C@@]1(CCCN)c1ccccc1 [filanesib]
How it was run: as §1

zotarolimus = compound: CO[C@H]1C[C@@H]2CC[C@@H](C)[C@@](O)(O2)C(=O)C(=O)N2CCCC[C@H]2C(=O)O[C@H]([C@H](C)C[C@@H]2CC[C@H](n3cnnn3)[C@H](OC)C2)CC(=O)[C@H](C)/C=C(\C)[C@@H](O)[C@@H](OC)C(=O)[C@H](C)C[C@H](C)/C=C/C=C/C=C/1C [zotarolimus]
How it was run: as §1

idasanutlin = compound: COc1cc(C(=O)O)ccc1NC(=O)[C@@H]1N[C@@H](CC(C)(C)C)[C@](C#N)(c2ccc(Cl)cc2F)[C@H]1c1cccc(Cl)c1F [idasanutlin]
How it was run: as §1

alisertib = compound: COc1cc(Nc2ncc3c(n2)-c2ccc(Cl)cc2C(c2c(F)cccc2OC)=NC3)ccc1C(=O)O [alisertib]
How it was run: as §1

[2] = compound: COc1cc2nc(-c3cc(F)ccc3O)nc(N[C@@H]3CNC[C@H]3C(C)(C)O)c2cc1OC
How it was run: as §1

gefitinib = compound: COc1cc2ncnc(Nc3ccc(F)c(Cl)c3)c2cc1OCCCN1CCOCC1 [gefitinib]
How it was run: as §1

[3] = compound: COc1cccc2cc(-c3nc([C@H]4CC[C@H](C(=O)O)CC4)n4ncnc(N)c34)[nH]c12
How it was run: as §1

lapatinib = compound: CS(=O)(=O)CCNCc1ccc(-c2ccc3ncnc(Nc4ccc(OCc5cccc(F)c5)c(Cl)c4)c3c2)o1 [lapatinib]
How it was run: as §1

pictilisib = compound: CS(=O)(=O)N1CCN(Cc2cc3nc(-c4cccc5[nH]ncc45)nc(N4CCOCC4)c3s2)CC1 [pictilisib]
How it was run: as §1

Measured: log2 fold change

RDH10 (UniProt Q8IZV5)
Sequence of UniProt Q8IZV5 (Q8IZV5 whole entry, looked up): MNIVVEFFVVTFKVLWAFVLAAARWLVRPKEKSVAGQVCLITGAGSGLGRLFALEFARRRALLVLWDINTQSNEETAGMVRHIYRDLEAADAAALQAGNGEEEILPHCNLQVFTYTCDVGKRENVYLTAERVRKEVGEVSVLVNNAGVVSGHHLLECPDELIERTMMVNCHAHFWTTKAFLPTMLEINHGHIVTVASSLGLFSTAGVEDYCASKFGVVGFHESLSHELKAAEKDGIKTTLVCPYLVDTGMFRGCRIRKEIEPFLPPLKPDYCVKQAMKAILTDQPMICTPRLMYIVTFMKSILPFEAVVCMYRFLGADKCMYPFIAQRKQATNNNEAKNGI
inactive: [1] -0.007 | filanesib -0.023 | zotarolimus -0.03 | idasanutlin -0.14 | alisertib 0.013 | [2] 0.031 | gefitinib 0.083 | [3] 0.036 | lapatinib 0.037 | pictilisib 0.009

RAB8B (UniProt Q92930)
Sequence of UniProt Q92930 (Q92930 whole entry, looked up): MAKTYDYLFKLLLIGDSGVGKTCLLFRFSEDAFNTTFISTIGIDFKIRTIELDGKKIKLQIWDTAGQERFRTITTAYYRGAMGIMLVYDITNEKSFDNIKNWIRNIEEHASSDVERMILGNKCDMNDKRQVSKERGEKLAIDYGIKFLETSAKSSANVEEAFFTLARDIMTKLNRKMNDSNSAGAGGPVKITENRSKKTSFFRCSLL
inactive: [1] 0.258 | filanesib -0.076 | zotarolimus 0.045 | idasanutlin -0.017 | alisertib -0.035 | [2] -0.064 | gefitinib 0.021 | [3] -0.076 | lapatinib 0.023 | pictilisib -0.096

SLC12A5 (UniProt Q9H2X9)
inactive: [1] 0.323 | filanesib -0.071 | zotarolimus -0.076 | idasanutlin 0.017 | alisertib 0.299 | [2] -0.097 | [3] 0.124 | lapatinib 0.085

SCO2 (UniProt O43819)
Sequence of UniProt O43819 (O43819 whole entry, looked up): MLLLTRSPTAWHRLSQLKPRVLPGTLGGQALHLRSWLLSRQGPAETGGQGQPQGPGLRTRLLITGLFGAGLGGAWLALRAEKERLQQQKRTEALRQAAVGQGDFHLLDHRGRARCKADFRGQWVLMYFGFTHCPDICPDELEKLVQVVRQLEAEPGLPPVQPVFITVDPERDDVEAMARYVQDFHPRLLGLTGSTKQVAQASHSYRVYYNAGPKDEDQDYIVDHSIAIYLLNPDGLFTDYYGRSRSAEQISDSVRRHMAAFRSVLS
inactive: [1] -0.078 | filanesib 0.039 | zotarolimus 0.057 | idasanutlin -0.099 | alisertib -0.103 | [2] -0.097 | [3] 0.117 | lapatinib 0 | pictilisib -0.015

RPS6KA3 (UniProt P51812)
inactive: [1] -0.013 | filanesib 0 | zotarolimus 0.033 | idasanutlin -0.008 | [2] -0.221 | gefitinib -0.033 | [3] 0.013 | lapatinib 0.011 | pictilisib -0.011

SGPL1 (UniProt O95470)
inactive: [1] -0.064 | filanesib 0.107 | zotarolimus -0.011 | idasanutlin 0.051 | alisertib -0.046 | [2] 0.012 | gefitinib 0.001 | [3] -0.115 | lapatinib 0.04 | pictilisib -0.013

SELENOH (UniProt Q8IZQ5)
Sequence of UniProt Q8IZQ5 (Q8IZQ5 whole entry, looked up): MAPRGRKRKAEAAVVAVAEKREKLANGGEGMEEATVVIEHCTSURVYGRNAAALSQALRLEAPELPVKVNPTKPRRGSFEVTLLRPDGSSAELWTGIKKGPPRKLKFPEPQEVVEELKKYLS
inactive: [1] 0.204 | filanesib -0.077 | zotarolimus 0.035 | idasanutlin 0.02 | alisertib -0.27 | [2] -0.114 | gefitinib -0.028 | [3] -0.038 | lapatinib 0.08 | pictilisib -0.074

RHEB (UniProt Q15382)
Sequence of UniProt Q15382 (Q15382 whole entry, looked up): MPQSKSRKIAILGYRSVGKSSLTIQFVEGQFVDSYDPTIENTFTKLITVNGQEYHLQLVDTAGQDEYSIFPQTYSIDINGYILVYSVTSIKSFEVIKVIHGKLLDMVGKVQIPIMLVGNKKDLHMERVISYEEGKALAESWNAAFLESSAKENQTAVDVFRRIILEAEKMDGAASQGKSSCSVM
inactive: [1] -0.007 | filanesib -0.08 | zotarolimus 0.016 | idasanutlin -0.049 | alisertib -0.03 | [2] 0.032 | gefitinib 0.015 | [3] 0.057 | lapatinib 0.005 | pictilisib 0.029

RHOXF2 (UniProt Q9BQY4)
Sequence of UniProt Q9BQY4 (Q9BQY4 whole entry, looked up): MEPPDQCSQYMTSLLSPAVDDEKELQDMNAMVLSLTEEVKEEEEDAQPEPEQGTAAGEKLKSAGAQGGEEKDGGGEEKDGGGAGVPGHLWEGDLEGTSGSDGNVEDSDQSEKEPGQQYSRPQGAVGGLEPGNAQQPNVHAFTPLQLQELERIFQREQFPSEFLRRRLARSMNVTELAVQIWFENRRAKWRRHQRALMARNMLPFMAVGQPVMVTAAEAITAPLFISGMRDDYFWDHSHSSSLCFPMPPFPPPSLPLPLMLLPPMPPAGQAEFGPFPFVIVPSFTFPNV
inactive: [1] 0.017 | filanesib 0.013 | zotarolimus -0.039 | idasanutlin 0.02 | alisertib -0.068 | [2] -0.001 | gefitinib -0.021 | [3] 0.056 | lapatinib -0.028 | pictilisib 0.088

RPP14 (UniProt O95059)
Sequence of UniProt O95059 (O95059 whole entry, looked up): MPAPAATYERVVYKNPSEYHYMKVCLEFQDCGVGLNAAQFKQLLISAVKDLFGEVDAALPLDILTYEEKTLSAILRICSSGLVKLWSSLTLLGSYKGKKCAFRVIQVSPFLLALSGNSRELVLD
inactive: [1] -0.006 | filanesib 0.046 | zotarolimus 0.004 | idasanutlin -0.038 | alisertib -0.051 | [2] -0.053 | gefitinib -0.022 | [3] 0.047 | lapatinib 0.042 | pictilisib -0.19

RAF1 isoform 2 (UniProt P04049)
inactive: [1] 0.035 | filanesib 0.085 | zotarolimus -0.024 | idasanutlin -0.102 | alisertib 0.139 | [2] -0.246 | [3] -0.067 | lapatinib 0.051 | pictilisib 0.207

RPS18 (UniProt P62269)
inactive: [1] -0.157 | filanesib 0.118 | zotarolimus 0.012 | idasanutlin 0.046 | alisertib -0.015 | [2] -0.021 | gefitinib -0.013 | [3] -0.109 | lapatinib 0.065 | pictilisib -0.107

RNPEP (UniProt Q9H4A4)
Sequence of UniProt Q9H4A4 (Q9H4A4 whole entry, looked up): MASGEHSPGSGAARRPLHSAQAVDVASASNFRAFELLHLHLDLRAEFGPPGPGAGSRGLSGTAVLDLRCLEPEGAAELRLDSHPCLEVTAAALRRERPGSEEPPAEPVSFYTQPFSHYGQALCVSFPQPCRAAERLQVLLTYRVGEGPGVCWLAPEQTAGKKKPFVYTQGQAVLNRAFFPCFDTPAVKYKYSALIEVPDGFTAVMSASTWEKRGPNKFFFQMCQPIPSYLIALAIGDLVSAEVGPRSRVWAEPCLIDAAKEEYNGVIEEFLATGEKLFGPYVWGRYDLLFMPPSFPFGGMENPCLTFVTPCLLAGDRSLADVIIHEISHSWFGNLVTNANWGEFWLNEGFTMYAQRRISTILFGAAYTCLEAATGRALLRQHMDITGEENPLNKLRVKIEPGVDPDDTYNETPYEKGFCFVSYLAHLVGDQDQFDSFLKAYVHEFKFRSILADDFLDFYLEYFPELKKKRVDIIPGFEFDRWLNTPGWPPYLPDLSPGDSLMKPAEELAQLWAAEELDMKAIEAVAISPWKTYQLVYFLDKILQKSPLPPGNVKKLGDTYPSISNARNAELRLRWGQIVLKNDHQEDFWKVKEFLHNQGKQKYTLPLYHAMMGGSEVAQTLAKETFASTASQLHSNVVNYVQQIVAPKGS
inactive: [1] 0.008 | filanesib -0.083 | zotarolimus 0.044 | idasanutlin -0.02 | alisertib -0.018 | [2] -0.009 | gefitinib -0.023 | [3] 0 | lapatinib 0.043 | pictilisib 0.008

SDCBP (UniProt O00560)
inactive: [1] -0.022 | filanesib -0.154 | zotarolimus 0.1 | idasanutlin 0.101 | alisertib -0.04 | [2] -0.152 | gefitinib -0.043 | [3] -0.022 | lapatinib 0.005 | pictilisib -0.05

RPS13 (UniProt P62277)
inactive: [1] -0.132 | filanesib 0.394 | zotarolimus 0.015 | idasanutlin 0.145 | alisertib -0.164 | [2] -0.012 | gefitinib -0.051 | [3] -0.316 | lapatinib 0.117 | pictilisib -0.226

RAB3IL1 (UniProt Q8TBN0)
Sequence of UniProt Q8TBN0 (Q8TBN0 whole entry, looked up): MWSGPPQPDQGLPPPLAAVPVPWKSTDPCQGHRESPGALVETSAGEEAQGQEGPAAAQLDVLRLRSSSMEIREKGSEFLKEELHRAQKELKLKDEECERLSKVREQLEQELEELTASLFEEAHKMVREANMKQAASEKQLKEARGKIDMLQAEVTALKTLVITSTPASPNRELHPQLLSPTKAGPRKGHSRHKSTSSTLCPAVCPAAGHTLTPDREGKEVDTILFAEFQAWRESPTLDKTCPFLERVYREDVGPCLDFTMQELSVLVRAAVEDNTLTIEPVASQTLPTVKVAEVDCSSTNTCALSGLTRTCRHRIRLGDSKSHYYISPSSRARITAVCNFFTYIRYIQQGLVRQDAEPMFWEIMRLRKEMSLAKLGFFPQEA
inactive: [1] -0.006 | filanesib -0.003 | zotarolimus -0.023 | idasanutlin 0 | alisertib -0.115 | [2] 0.07 | gefitinib 0.033 | [3] 0.038 | lapatinib 0.001 | pictilisib -0.019

RAD51 (UniProt Q06609)
inactive: [1] -0.057 | filanesib 0.003 | zotarolimus -0.034 | idasanutlin -0.072 | alisertib 0.041 | [2] -0.022 | gefitinib -0.07 | [3] 0.012 | lapatinib -0.024 | pictilisib -0.02

RETREG3 (UniProt Q86VR2)
Sequence of UniProt Q86VR2 (Q86VR2 whole entry, looked up): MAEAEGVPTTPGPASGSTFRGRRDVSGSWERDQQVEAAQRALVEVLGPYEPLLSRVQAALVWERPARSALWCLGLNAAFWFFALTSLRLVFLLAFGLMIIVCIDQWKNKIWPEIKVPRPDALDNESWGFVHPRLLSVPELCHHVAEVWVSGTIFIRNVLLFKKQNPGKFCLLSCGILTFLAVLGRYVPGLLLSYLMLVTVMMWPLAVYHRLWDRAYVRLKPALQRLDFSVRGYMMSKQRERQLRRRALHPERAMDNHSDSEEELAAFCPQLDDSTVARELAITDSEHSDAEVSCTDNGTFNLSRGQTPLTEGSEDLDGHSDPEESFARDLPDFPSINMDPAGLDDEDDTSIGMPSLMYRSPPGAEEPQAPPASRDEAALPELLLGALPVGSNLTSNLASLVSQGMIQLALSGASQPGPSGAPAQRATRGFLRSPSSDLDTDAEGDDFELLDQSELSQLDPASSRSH
inactive: [1] -0.038 | filanesib -0.136 | zotarolimus -0.053 | idasanutlin -0.008 | alisertib 0.029 | [2] -0.141 | gefitinib 0.035 | [3] 0.106 | lapatinib 0.037 | pictilisib 0.102

SCAMP2 (UniProt O15127)
Sequence of UniProt O15127 (O15127 whole entry, looked up): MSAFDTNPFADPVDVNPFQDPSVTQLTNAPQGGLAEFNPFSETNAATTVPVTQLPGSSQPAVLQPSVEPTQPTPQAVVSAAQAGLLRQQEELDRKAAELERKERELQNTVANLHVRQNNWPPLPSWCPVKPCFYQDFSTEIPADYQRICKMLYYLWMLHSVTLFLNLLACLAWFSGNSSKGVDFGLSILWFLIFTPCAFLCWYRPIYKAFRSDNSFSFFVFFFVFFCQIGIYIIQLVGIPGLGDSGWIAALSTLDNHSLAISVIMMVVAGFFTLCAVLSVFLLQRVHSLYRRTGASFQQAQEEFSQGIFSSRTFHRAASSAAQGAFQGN
inactive: filanesib 0.036 | zotarolimus 0.171 | idasanutlin -0.1 | alisertib -0.087 | [2] -0.035 | gefitinib 0.036 | [3] 0.042 | lapatinib 0.009 | pictilisib 0.199

RMDN2 isoform 2 (UniProt Q96LZ7)
Sequence of UniProt Q96LZ7 (Q96LZ7 whole entry, looked up): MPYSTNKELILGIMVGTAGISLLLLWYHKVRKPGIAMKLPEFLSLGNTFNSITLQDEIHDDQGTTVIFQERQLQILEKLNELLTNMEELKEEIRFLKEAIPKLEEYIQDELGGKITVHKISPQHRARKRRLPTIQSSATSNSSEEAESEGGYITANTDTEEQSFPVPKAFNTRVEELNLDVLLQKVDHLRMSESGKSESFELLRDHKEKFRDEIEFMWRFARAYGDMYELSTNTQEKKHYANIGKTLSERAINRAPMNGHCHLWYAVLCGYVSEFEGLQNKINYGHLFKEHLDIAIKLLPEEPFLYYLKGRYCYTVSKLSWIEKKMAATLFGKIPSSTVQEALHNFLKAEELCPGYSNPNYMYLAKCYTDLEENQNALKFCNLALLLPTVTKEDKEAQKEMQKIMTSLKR
inactive: [1] 0.008 | alisertib 0.389 | gefitinib -0.418 | [3] 0.191

RICTOR isoform 3 (UniProt Q6R327)
inactive: filanesib -0.028 | idasanutlin -0.066 | [2] 0.003 | gefitinib 0.059 | lapatinib 0.186 | pictilisib -0.062

RPS19 (UniProt M0R2L9)
inactive: idasanutlin -0.034 | alisertib -0.463 | [2] -0.158 | gefitinib 0.375 | [3] -0.331 | lapatinib -0.341

SF3B5 (UniProt Q9BWJ5)
Sequence of UniProt Q9BWJ5 (Q9BWJ5 whole entry, looked up): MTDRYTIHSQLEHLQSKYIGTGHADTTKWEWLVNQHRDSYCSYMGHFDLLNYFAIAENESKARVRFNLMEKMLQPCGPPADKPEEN
inactive: [1] 0.19 | filanesib 0.2 | idasanutlin 0.085 | alisertib -0.122 | [2] -0.026 | gefitinib 0.027 | [3] 0.044 | lapatinib -0.051 | pictilisib -0.069

ROMO1 (UniProt P60602)
inactive: filanesib -0.024 | zotarolimus -0.069 | idasanutlin 0.044 | alisertib 0.005 | [2] -0.024 | gefitinib 0.034 | [3] 0.033 | lapatinib -0.079 | pictilisib 0.035

SCYL3 isoform 2 (UniProt Q8IZE3)
inactive: [1] 0.017 | zotarolimus 0.008 | idasanutlin -0.117 | alisertib 0.063 | [2] 0.039 | gefitinib 0.063 | [3] 0.032 | lapatinib -0.084 | pictilisib 0.018

SAMD4B (UniProt Q5PRF9)
inactive: [1] 0.075 | filanesib 0.139 | zotarolimus 0.072 | [2] 0.14 | gefitinib 0.146 | lapatinib -0.036 | pictilisib -0.044

RBM48 isoform 2 (UniProt Q5RL73)
Sequence of UniProt Q5RL73 (Q5RL73 whole entry, looked up): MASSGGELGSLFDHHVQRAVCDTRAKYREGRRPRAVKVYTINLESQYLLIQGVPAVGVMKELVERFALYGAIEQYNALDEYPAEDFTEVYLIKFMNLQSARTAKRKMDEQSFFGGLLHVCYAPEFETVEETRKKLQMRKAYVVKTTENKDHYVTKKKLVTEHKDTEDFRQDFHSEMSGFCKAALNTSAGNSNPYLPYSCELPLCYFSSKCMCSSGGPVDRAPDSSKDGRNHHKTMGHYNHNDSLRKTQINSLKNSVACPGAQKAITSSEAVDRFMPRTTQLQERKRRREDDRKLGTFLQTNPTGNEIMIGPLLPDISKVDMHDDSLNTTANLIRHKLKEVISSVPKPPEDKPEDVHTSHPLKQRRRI
inactive: [1] -0.046 | filanesib -0.049 | zotarolimus -0.076 | idasanutlin 0.04 | [2] -0.046 | gefitinib -0.024 | lapatinib 0.011 | pictilisib -0.083

RUNX1 isoform 8 (UniProt Q01196)
inactive: [1] -0.055 | filanesib -0.084 | idasanutlin 0.075 | alisertib -0.292 | [2] 0.053 | gefitinib -0.074 | [3] -0.011 | lapatinib -0.001 | pictilisib 0.24

RNF220 isoform 3 (UniProt Q5VTB9)
Sequence of UniProt Q5VTB9 (Q5VTB9 whole entry, looked up): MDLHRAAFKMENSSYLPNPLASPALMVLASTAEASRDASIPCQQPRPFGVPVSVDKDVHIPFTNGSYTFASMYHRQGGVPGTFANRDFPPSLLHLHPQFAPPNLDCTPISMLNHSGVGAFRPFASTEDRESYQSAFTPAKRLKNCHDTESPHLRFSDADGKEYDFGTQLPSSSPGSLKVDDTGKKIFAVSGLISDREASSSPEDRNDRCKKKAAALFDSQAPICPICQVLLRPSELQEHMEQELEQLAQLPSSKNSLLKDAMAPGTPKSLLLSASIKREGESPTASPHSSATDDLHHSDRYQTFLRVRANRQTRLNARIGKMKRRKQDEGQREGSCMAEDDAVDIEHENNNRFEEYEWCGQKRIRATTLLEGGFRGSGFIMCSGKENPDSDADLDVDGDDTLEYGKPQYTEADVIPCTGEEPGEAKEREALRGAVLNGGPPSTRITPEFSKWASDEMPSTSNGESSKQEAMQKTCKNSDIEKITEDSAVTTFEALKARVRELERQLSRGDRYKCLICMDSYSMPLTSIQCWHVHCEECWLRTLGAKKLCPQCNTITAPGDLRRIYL
inactive: idasanutlin 0.073 | [2] -0.153 | lapatinib 0.261

SEPTIN5 (UniProt G3XAH0)
inactive: filanesib -0.044 | zotarolimus 0.045 | idasanutlin 0.027 | alisertib 0.003 | [2] 0.011 | gefitinib -0.057 | [3] 0.036 | lapatinib 0.094 | pictilisib 0.051

SDC3 (UniProt O75056)
inactive: filanesib 0.081 | zotarolimus -0.045 | idasanutlin 0.166 | gefitinib 0.115 | pictilisib -0.674

SAFB2 (UniProt K7EQU4)
inactive: [1] 0.115 | gefitinib -0.126

RPS3 (UniProt E9PJN9)
inactive: pictilisib 0.129

SERINC1 (UniProt Q9NRX5)
inactive: [1] 0.073 | filanesib -0.146 | idasanutlin 0.233 | alisertib 0.073 | [2] -0.208 | gefitinib -0.266 | [3] -0.167 | lapatinib -0.227

SH3PXD2B (UniProt A1X283)
inactive: filanesib -0.06 | zotarolimus -0.003 | idasanutlin -0.174 | alisertib -0.02 | gefitinib 0.149 | [3] -0.037 | pictilisib 0.162
